From PubChem BioAssay (NCI)
About 83,000 compounds went through this panel and 20% of them were active in at least one assay; those are over-represented in the sample as a whole.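 Each cell line was grown in a 96-well plate and treated with one concentration of compound for 48 hours. Values below 10 were considered active.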 Values without a mark were called inactive. Calls of active or inactive are those of the source.

Legend:
Test in all cases: NCI-60 one-dose screen, 48 h (100 = growth as untreated, 0 = no growth, -100 = all killed)
SK-MEL-2 melanoma = conditions: 10 µM unless noted
EKVX NSCLC = conditions: 10 µM
SN12C renal = conditions: 10 µM unless noted
UO-31 renal = conditions: 10 µM unless noted
TK-10 renal = conditions: 10 µM unless noted
ACHN renal = conditions: 10 µM unless noted
CAKI-1 renal = conditions: 10 µM unless noted
A498 renal = conditions: 10 µM unless noted
CCRF-CEM leukemia = conditions: 10 µM
MOLT-4 leukemia = conditions: 10 µM unless noted

Question: For `NC(N)=Nc1ccc(/C=C2\C=Cc3ccccc32)cc1`, which growth (SK-MEL-2 melanoma) is on record?
Answer: Its growth is 85.6%.

Question: And the growth (EKVX NSCLC)?
Answer: The growth was 75.7%.

Question: And the growth (SN12C renal)?
Answer: The growth was 79.3%.

Question: What about the growth (UO-31 renal) of the same compound?
Answer: The growth was 49.1%.

Question: What about the growth (TK-10 renal) of the same compound?
Answer: Its growth is 78.1%.

Question: What about the growth (ACHN renal) of the same compound?
Answer: The growth was 67.8%.

Question: And the growth (CAKI-1 renal)?
Answer: The growth was 64.2%.

Question: What about the growth (A498 renal) of the same compound?
Answer: The growth was 47.7%.

Question: And the growth (CCRF-CEM leukemia)?
Answer: The growth was 49.4%.

Question: And the growth (MOLT-4 leukemia)?
Answer: The growth was 37.2%.

Question: Which growth (SK-MEL-2 melanoma) does the source give for `COC(=O)c1ccc2[nH]c(O)c(C(=Nc3ccc(N(C)C(=O)CN4CCN(C)CC4)cc3)c3cccc(OC)c3)c2c1` here?
Answer: The growth was -0.0955% (active).

Question: What about the growth (EKVX NSCLC) of the same compound?
Answer: Its growth is 38.7%.

Question: And the growth (SN12C renal)?
Answer: Its growth is 9.77% (active).

Question: And the growth (UO-31 renal)?
Answer: The growth was 20.2%.

Question: And the growth (TK-10 renal)?
Answer: The growth was 0.964% (active).

Question: What about the growth (ACHN renal) of the same compound?
Answer: Its growth is 6.22% (active).

Question: And the growth (CAKI-1 renal)?
Answer: Its growth is 2.55% (active).

Question: And the growth (A498 renal)?
Answer: The growth was -14.9% (active).

Question: What about the growth (CCRF-CEM leukemia) of the same compound?
Answer: Its growth is 7.19% (active).

Question: What about the growth (MOLT-4 leukemia) of the same compound?
Answer: Its growth is -7.42% (active).

Question: How did the growth (SK-MEL-2 melanoma) turn out when `COC(=O)[C@@H]1[C@H](O)[C@H](C)[C@H](O)[C@H](C)/C=C\C=C(C)C(=O)Nc2c(C)c(OC(C)=O)c3c(c2O)C(=O)C(C)=C2OCOC(=C23)C(C)=C[C@@](C)(O)[C@H](O)[C@@H](C)[C@H]1OC(C)=O` was run?
Answer: The growth was 8.13% (active).

Question: What about the growth (EKVX NSCLC) of the same compound?
Answer: Its growth is 112%.

Question: And the growth (SN12C renal)?
Answer: Its growth is 112%.

Question: What about the growth (UO-31 renal) of the same compound?
Answer: The growth was 101%.

Question: What about the growth (TK-10 renal) of the same compound?
Answer: The growth was 73.5%.

Question: What about the growth (ACHN renal) of the same compound?
Answer: The growth was 122%.

Question: What about the growth (CAKI-1 renal) of the same compound?
Answer: Its growth is 116%.

Question: What about the growth (A498 renal) of the same compound?
Answer: The growth was 141%.

Question: What about the growth (CCRF-CEM leukemia) of the same compound?
Answer: Its growth is 99.3%.

Question: What about the growth (MOLT-4 leukemia) of the same compound?
Answer: Its growth is 87.6%.

Question: How did the growth (SK-MEL-2 melanoma) turn out when `COc1ccc(Cn2cc3c(c2)-c2oncc2CC3)cc1OC` was run?
Answer: The growth was 43%.

Question: What about the growth (EKVX NSCLC) of the same compound?
Answer: Its growth is 43.7%.

Question: What about the growth (SN12C renal) of the same compound?
Answer: Its growth is 38.9%.

Question: And the growth (UO-31 renal)?
Answer: The growth was 44.1%.

Question: What about the growth (TK-10 renal) of the same compound?
Answer: Its growth is 65.2%.

Question: What about the growth (ACHN renal) of the same compound?
Answer: The growth was 44.3%.

Question: What about the growth (CAKI-1 renal) of the same compound?
Answer: The growth was 21.9%.

Question: What about the growth (A498 renal) of the same compound?
Answer: The growth was 21.4%.

Question: What about the growth (CCRF-CEM leukemia) of the same compound?
Answer: The growth was 14.9%.

Question: What about the growth (MOLT-4 leukemia) of the same compound?
Answer: Its growth is 31%.

Question: What does the source list for `Cc1ccc(S(=O)(=O)Nc2cccc(Cn3c(=O)[nH]c4ccc(Oc5ncccn5)cc4c3=O)c2)cc1`?
Answer: growth (SK-MEL-2 melanoma): 55%; growth (EKVX NSCLC): 86.6%; growth (SN12C renal): 86.5%; growth (UO-31 renal): 74.2%; growth (TK-10 renal): 105%; growth (ACHN renal): 87.7%; growth (CAKI-1 renal): 92.9%; growth (A498 renal): 77.8%; growth (CCRF-CEM leukemia): 65.9%; growth (MOLT-4 leukemia): 64.5%

Question: `COC(=O)C1CC(=O)N(C(=O)Nc2ccc(Cl)cc2Cl)C1` (stereo not given) was tested. Which growth (SK-MEL-2 melanoma) did it give?
Answer: The growth was 108%.

Question: And the growth (EKVX NSCLC)?
Answer: Its growth is 96.5%.

Question: What about the growth (SN12C renal) of the same compound?
Answer: The growth was 101%.

Question: And the growth (UO-31 renal)?
Answer: Its growth is 84.1%.

Question: And the growth (TK-10 renal)?
Answer: Its growth is 112%.

Question: And the growth (ACHN renal)?
Answer: The growth was 99.9%.

Question: And the growth (CAKI-1 renal)?
Answer: The growth was 95.6%.

Question: What about the growth (A498 renal) of the same compound?
Answer: The growth was 115%.

Question: And the growth (CCRF-CEM leukemia)?
Answer: Its growth is 103%.

Question: What about the growth (MOLT-4 leukemia) of the same compound?
Answer: The growth was 95%.

Question: `N#Cc1ccc(NC2c3ccccc3CC2O)cc1` (stereo not given) was tested. Which growth (SK-MEL-2 melanoma) did it give?
Answer: Its growth is 103%.

Question: What about the growth (EKVX NSCLC) of the same compound?
Answer: Its growth is 114%.

Question: And the growth (SN12C renal)?
Answer: Its growth is 107%.

Question: And the growth (UO-31 renal)?
Answer: The growth was 83.1%.

Question: And the growth (TK-10 renal)?
Answer: The growth was 119%.

Question: What about the growth (ACHN renal) of the same compound?
Answer: The growth was 104%.

Question: What about the growth (CAKI-1 renal) of the same compound?
Answer: Its growth is 106%.

Question: And the growth (A498 renal)?
Answer: The growth was 115%.

Question: What about the growth (CCRF-CEM leukemia) of the same compound?
Answer: Its growth is 94.6%.

Question: What about the growth (MOLT-4 leukemia) of the same compound?
Answer: The growth was 91.5%.

Question: Which results are given for `Cc1nn(-c2ccccc2)c(N)c1N=C1NC(=O)/C(=C/c2ccc(Cl)cc2)S1`?
Answer: growth (SK-MEL-2 melanoma): 100%; growth (EKVX NSCLC): 90.8%; growth (SN12C renal): 85.8%; growth (UO-31 renal): 73%; growth (TK-10 renal): 104%; growth (ACHN renal): 87.3%; growth (CAKI-1 renal): 66.8%; growth (A498 renal): 68.6%; growth (CCRF-CEM leukemia): 68.2%; growth (MOLT-4 leukemia): 87.9%

Question: With `COc1ccc(-n2nnnc2-c2cn[nH]c2C(F)(F)F)cc1` as the compound, how does the growth (SK-MEL-2 melanoma) read?
Answer: Its growth is 92.4%.

Question: And the growth (EKVX NSCLC)?
Answer: The growth was 90.3%.

Question: And the growth (SN12C renal)?
Answer: Its growth is 104%.

Question: And the growth (UO-31 renal)?
Answer: The growth was 92.9%.

Question: What about the growth (TK-10 renal) of the same compound?
Answer: The growth was 113%.

Question: And the growth (ACHN renal)?
Answer: Its growth is 99.3%.

Question: What about the growth (CAKI-1 renal) of the same compound?
Answer: Its growth is 92.5%.

Question: What about the growth (A498 renal) of the same compound?
Answer: The growth was 83.2%.

Question: And the growth (CCRF-CEM leukemia)?
Answer: The growth was 98.3%.

Question: And the growth (MOLT-4 leukemia)?
Answer: The growth was 79%.

Question: With `N=C(N)c1ccc(-c2ccc(-c3cc(Cl)cc(Cl)c3)s2)cc1` as the compound, how does the growth (SK-MEL-2 melanoma) read?
Answer: The growth was -46.1% (active).

Question: And the growth (EKVX NSCLC)?
Answer: Its growth is -72% (active).

Question: What about the growth (SN12C renal) of the same compound?
Answer: The growth was -77% (active).

Question: And the growth (UO-31 renal)?
Answer: The growth was -77.5% (active).

Question: And the growth (TK-10 renal)?
Answer: The growth was -74.8% (active).

Question: And the growth (ACHN renal)?
Answer: The growth was -94.4% (active).

Question: And the growth (CAKI-1 renal)?
Answer: The growth was -90.2% (active).

Question: What about the growth (A498 renal) of the same compound?
Answer: Its growth is -94.6% (active).

Question: And the growth (CCRF-CEM leukemia)?
Answer: The growth was -67.1% (active).

Question: And the growth (MOLT-4 leukemia)?
Answer: The growth was -50.3% (active).

Question: What does the source list for `CN1CCN(Cc2ccc(NC(=O)c3ccc(C#Cc4c(N)ncc5ccc(F)cc45)cc3)cc2C(F)(F)F)CC1`?
Answer: growth (SK-MEL-2 melanoma): -40.3% (active); growth (EKVX NSCLC): -59.1% (active); growth (SN12C renal): -71.3% (active); growth (UO-31 renal): -56.8% (active); growth (TK-10 renal): -42.2% (active); growth (ACHN renal): -92.6% (active); growth (CAKI-1 renal): 42.7%; growth (A498 renal): 77.9%; growth (CCRF-CEM leukemia): -40.2% (active); growth (MOLT-4 leukemia): -55.2% (active)

Question: With `COc1cccc(Cn2cc3c(c2)-c2oncc2CC3)c1` as the compound, how does the growth (SK-MEL-2 melanoma) read?
Answer: Its growth is 35.5%.

Question: And the growth (EKVX NSCLC)?
Answer: The growth was 27.2%.

Question: What about the growth (SN12C renal) of the same compound?
Answer: The growth was 34.5%.

Question: What about the growth (UO-31 renal) of the same compound?
Answer: Its growth is 38.8%.

Question: And the growth (TK-10 renal)?
Answer: Its growth is 69.4%.

Question: And the growth (ACHN renal)?
Answer: Its growth is 42.7%.

Question: What about the growth (CAKI-1 renal) of the same compound?
Answer: Its growth is 13.9%.

Question: What about the growth (A498 renal) of the same compound?
Answer: Its growth is 36.4%.

Question: And the growth (CCRF-CEM leukemia)?
Answer: The growth was 15.2%.

Question: What about the growth (MOLT-4 leukemia) of the same compound?
Answer: Its growth is 26.6%.

Question: With `COc1ccc(OC)c(Cn2cc3c(c2-c2ccccc2)CCc2cnoc2-3)c1` as the compound, how does the growth (SK-MEL-2 melanoma) read?
Answer: Its growth is 74.2%.

Question: And the growth (EKVX NSCLC)?
Answer: Its growth is 58.5%.

Question: What about the growth (SN12C renal) of the same compound?
Answer: The growth was 73%.

Question: What about the growth (UO-31 renal) of the same compound?
Answer: The growth was 59%.

Question: What about the growth (TK-10 renal) of the same compound?
Answer: Its growth is 86.1%.

Question: What about the growth (ACHN renal) of the same compound?
Answer: Its growth is 65.3%.

Question: And the growth (CAKI-1 renal)?
Answer: The growth was 28.9%.

Question: And the growth (A498 renal)?
Answer: Its growth is 53.8%.

Question: What about the growth (CCRF-CEM leukemia) of the same compound?
Answer: The growth was 48.7%.

Question: What about the growth (MOLT-4 leukemia) of the same compound?
Answer: Its growth is 47%.

Question: How did the growth (SK-MEL-2 melanoma) turn out when `COc1cc(NC(=O)CSc2nc3ccc(Cl)cc3c(=O)n2-c2ccc(F)cc2)cc(OC)c1OC` was run?
Answer: Its growth is 92.6%.

Question: And the growth (EKVX NSCLC)?
Answer: The growth was 67.8%.

Question: And the growth (SN12C renal)?
Answer: The growth was 78.7%.

Question: And the growth (UO-31 renal)?
Answer: The growth was 40.6%.

Question: What about the growth (TK-10 renal) of the same compound?
Answer: Its growth is 97.8%.

Question: What about the growth (ACHN renal) of the same compound?
Answer: Its growth is 85.6%.

Question: And the growth (CAKI-1 renal)?
Answer: The growth was 71.5%.

Question: What about the growth (A498 renal) of the same compound?
Answer: The growth was 34.8%.

Question: And the growth (CCRF-CEM leukemia)?
Answer: The growth was 94%.

Question: What about the growth (MOLT-4 leukemia) of the same compound?
Answer: Its growth is 61.8%.
